Gli-Sufu antag – antagonists of Gli-Sufu signaling. Sufu-KO-LIGHT fibroblasts, Gli luciferase reporter luminescence. inhibition, % at 5 µM. actives 0.74% (n = 340,000). AID 588413;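 active means inhibition above about 55%, limit read from the data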
NCOA1 inh – inhibitors of human steroid receptor coactivator 1 (SRC1); Q15788; HEK293 GAL4-SRC1 luciferase reporter, luminescence; inhibition, % at 3.6 µM; actives 0.12% (n = 360,000);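 active means inhibition above the campaign mean plus 3 SD, with each screening campaign given its own cutoff, cut at about 60% in these data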
Target sequence (Q15788 whole entry, looked up, the tested form may be a part): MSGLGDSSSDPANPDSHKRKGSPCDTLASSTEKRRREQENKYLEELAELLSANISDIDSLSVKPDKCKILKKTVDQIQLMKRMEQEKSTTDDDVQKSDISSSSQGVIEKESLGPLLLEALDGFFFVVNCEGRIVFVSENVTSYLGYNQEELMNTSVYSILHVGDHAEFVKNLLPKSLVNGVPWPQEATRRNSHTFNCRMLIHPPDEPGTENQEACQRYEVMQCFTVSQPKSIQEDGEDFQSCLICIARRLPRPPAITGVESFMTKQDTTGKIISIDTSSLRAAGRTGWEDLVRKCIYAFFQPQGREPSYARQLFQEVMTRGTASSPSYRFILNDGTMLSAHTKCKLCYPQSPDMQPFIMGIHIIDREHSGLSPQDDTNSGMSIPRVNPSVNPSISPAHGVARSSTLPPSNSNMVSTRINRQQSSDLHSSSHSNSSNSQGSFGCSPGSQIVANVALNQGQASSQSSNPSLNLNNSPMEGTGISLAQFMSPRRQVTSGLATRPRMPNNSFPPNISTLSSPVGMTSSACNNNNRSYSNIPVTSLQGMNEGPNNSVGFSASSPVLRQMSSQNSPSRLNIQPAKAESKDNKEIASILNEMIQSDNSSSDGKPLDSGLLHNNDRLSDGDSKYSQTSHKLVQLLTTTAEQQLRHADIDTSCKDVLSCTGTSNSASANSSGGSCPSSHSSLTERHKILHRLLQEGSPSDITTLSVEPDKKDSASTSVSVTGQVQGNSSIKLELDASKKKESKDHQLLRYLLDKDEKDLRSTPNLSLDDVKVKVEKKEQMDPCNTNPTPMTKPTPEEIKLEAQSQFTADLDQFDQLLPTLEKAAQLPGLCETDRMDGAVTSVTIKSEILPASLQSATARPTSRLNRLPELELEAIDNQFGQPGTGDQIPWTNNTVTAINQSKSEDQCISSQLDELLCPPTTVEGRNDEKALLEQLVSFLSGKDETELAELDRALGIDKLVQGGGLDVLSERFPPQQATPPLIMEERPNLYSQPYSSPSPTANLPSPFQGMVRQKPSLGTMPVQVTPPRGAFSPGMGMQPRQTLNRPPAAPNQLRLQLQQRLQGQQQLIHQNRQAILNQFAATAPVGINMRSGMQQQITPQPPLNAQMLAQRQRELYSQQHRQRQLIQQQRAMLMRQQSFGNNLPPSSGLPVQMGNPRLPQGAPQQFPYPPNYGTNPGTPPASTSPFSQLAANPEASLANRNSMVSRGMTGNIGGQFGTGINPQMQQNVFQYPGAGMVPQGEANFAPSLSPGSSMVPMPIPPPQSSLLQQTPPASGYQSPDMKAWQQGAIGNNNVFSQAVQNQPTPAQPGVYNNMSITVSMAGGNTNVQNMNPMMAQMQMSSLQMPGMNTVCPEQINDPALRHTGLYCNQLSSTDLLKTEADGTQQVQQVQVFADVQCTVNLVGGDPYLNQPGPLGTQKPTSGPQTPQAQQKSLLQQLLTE
NCOA3 inh – human NCOA3 inhibition | actives 0.17% (n = 360,000) | HEK293 GAL4-SRC3 luciferase reporter, luminescence | inhibition, % at 3.6 µM | AID 588352;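 active means inhibition above a per-campaign cutoff, the mean of all compounds plus 3 SD, cut at about 60% in these data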;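 further: higher means less SRC3-driven luciferase light from the GAL4 reporter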
LRH-1 inv ag – NR5A2 inverse agonism in reporter assay; O00482; HEK293T StAR-luciferase reporter, LRH-1 transfected, 24 h; inhibition, % at 3.6 µM; actives 0.13% (n = 360,000); AID 602396;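 active means inhibition above the mean inhibition of all tested compounds plus 3 SD, cut at about 73% in these data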
NCOA2 inhibitor – inhibits human steroid receptor coactivator 2 | AID 651957 | Q15596 | actives 0.17% (n = 370,000) | inhibition, % at 9 µM | HEK293 GAL4-SRC2 luciferase reporter, luminescence;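 active means inhibition above the mean inhibition of all tested compounds plus 3 SD, set per campaign, cut at about 52% in these data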
Gli-Sufu confirm – Gli-SUFU antagonism confirmation, single concentration | Sufu-KO-LIGHT cells, Gli luciferase reporter, luminescence | shares compounds with Gli-Sufu antag | actives 40% (n = 2,500) | inhibition, % at 5 µM;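 active means mean inhibition at 5 µM reaching about 45%, limit read from the data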
SufuKO cytotox – counter-screen for Gli-SUFU antagonists: cytotoxicity; shares compounds with Gli-Sufu antag; Sufu-KO-LIGHT cells cytotoxicity, ATP luminescence; cytotoxicity, % at 5 µM; actives 32% (n = 2,500); AID 651994;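 active means mean cytotoxicity at 5 µM above about 25%, limit read from the data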;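 further: cells exposed to compound overnight for roughly 16 to 18 hours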
Wnt3a cs – inhibits Wnt3a reporter, counter-screen for Gli-SUFU antagonists. shares compounds with Gli-Sufu antag. Wnt-LIGHT cells, Wnt3a-driven luciferase reporter, luminescence. inhibition, % at 6.25 µM. actives 20% (n = 2,500). AID 651995;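 active means mean inhibition above about 25%, limit read from the data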
Numbers stand for hits; i = inactive; nt = no result given. Only some compounds are listed: those with a hit (about 0.83% of all), similar ones and a draw of the others.

SMILES	Gli-Sufu antag	NCOA1 inh	NCOA3 inh	LRH-1 inv ag	NCOA2 inhibitor	Gli-Sufu confirm	SufuKO cytotox	Wnt3a cs
Cc1ccc(N=CC2=C(O)CC(c3ccc(Cl)cc3)CC2=O)cc1 (stereo not drawn)	i	i	i	i	i	i	i	i
COC(=O)C1CN(Cc2ccc(Cl)cc2)CCS(=O)(=O)N1Cc1cn(Cc2ccc(Cl)cc2)nn1 (stereo not drawn)	nt	nt	nt	nt	i	nt	nt	nt
C#CCN(C)S(=O)(=O)c1ccc(N2CCCC2)cc1Br	nt	nt	nt	nt	i	nt	nt	nt
Cc1cc(C(=O)COC(=O)c2ccc3c(c2)OCO3)c(C)n1Cc1cccs1	i	i	i	i	i	nt	nt	nt
COc1cccc(OC[C@@H](O)CN2CCC(C(O)(c3ccccc3)c3ccccc3)CC2)c1	nt	nt	nt	nt	i	nt	nt	nt
CC[n+]1c(/C=C/c2ccc(OC)c(OC)c2)ccc2ccccc21	i	i	i	i	i	nt	nt	nt
Oc1ccc2[nH]cc(CCc3ccccc3)c2c1-c1ccccc1	nt	nt	nt	nt	i	nt	nt	nt
Cc1cc(C)c[n+](C(C)C(=O)c2ccc(-c3ccccc3)cc2)c1 (stereo not drawn)	80	i	i	i	i	79	i	i
CC(C)Oc1cccc(-c2n[nH]c(=S)n2N=Cc2cccc([N+](=O)[O-])c2)c1	nt	nt	nt	nt	i	nt	nt	nt
COC(=O)c1ccc(-c2ccc3c(c2)[C@]2(CCC[C@@H](O)[C@@H]2NC(=O)CCc2ccccc2)C(=O)N3Cc2ccccc2)cc1	nt	nt	nt	nt	i	nt	nt	nt
Cc1cc(C(=O)CSc2nnc3ccccn23)c(C)n1-c1ccccc1	i	i	66	i	i	65	40	96
CCOC(=O)C1(CC2CCCCO2)CCN(Cc2cc3ccccc3[nH]2)CC1 (stereo not drawn)	59	i	i	i	i	i	i	i
COc1ccccc1CCN1CCCC(CN(C)Cc2ccc(OCCO)cc2)C1 (stereo not drawn)	i	i	i	i	i	i	i	i
Cc1ccccc1C(=O)Oc1ccccc1N1C(=O)C2CC=CCC2C1=O (stereo not drawn)	i	i	i	i	i	nt	nt	nt
C[C@@H]1[C@H](O)[C@@H](C)/C=C/C=C/C=C/C=C/C=C/C=C/C=C/[C@H](OC2O[C@H](C)[C@@H](O)[C@H](N)[C@@H]2O)C[C@@H]2O[C@](O)(C[C@@H](O)C[C@@H](O)[C@H](O)CC[C@@H](O)C[C@@H](O)CC(=O)O[C@H]1C)C[C@H](O)[C@H]2C(=O)O (stereo partly drawn)	nt	nt	nt	nt	i	nt	nt	nt
Nc1nonc1-n1nnc(C(=O)N/N=C/c2ccccc2)c1CSc1ccccc1	i	i	i	i	i	nt	nt	nt
CC(=O)c1ccc(N2CCN(c3ncc(C(F)(F)F)cc3Cl)CC2)cc1	i	i	i	i	i	nt	nt	nt
COc1ccccc1CCN1CCCC(CN(C)CC(C)(C)CO)C1 (stereo not drawn)	i	i	i	i	i	nt	nt	nt
COc1ccc(NC(=O)c2cc3c(C)nn(-c4ccccc4)c3s2)cc1	nt	nt	nt	nt	i	nt	nt	nt
COc1ccc(N2CCN(C(=O)c3ccc(Cn4nc(C)c([N+](=O)[O-])c4C)o3)CC2)cc1	90	i	i	i	i	i	27	i
Cc1ccc(Nc2nc(N3CCOCC3)c3ccccc3n2)cc1	i	i	i	i	i	nt	nt	nt
Cc1cccc(Cn2cc(COC(=O)NCC(C)C)nn2)c1	nt	nt	nt	nt	i	nt	nt	nt
Cn1c(O)c(N=NC(=O)CNC(=O)c2cccnc2)c2ccccc21	i	i	i	i	i	i	i	i
CCCc1cc(=O)[nH]c(SCC(=O)NC2CC2)n1	i	i	i	i	i	i	i	i
O=C(c1cc(F)ccc1F)N1CCC(N2CCC(C(=O)N3CCCC3)CC2)CC1	57	i	i	i	i	i	i	i
SMILES	Gli-Sufu antag	NCOA1 inh	NCOA3 inh	LRH-1 inv ag	NCOA2 inhibitor	Gli-Sufu confirm	SufuKO cytotox	Wnt3a cs
COc1ccc(NC(=O)CSCC(=O)N2c3ccccc3CCc3ccccc32)cc1	66	i	i	i	i	i	i	i
CCC(CC)COC(=O)C1=C(C)NC(=O)NC1c1cccc([N+](=O)[O-])c1 (stereo not drawn)	62	i	i	i	i	i	i	i
COc1ccc(C2CC(c3ccccc3)=NN2S(=O)(=O)c2ccc(C)cc2)c(OC)c1 (stereo not drawn)	i	i	i	i	i	i	37	i
Cc1ccc(NC(=O)C2CCCN(c3nnc(-n4cccc4)s3)C2)c(C)c1 (stereo not drawn)	nt	nt	nt	nt	i	nt	nt	nt
C[n+]1ccc(/C=C/c2cccs2)cc1	i	i	i	i	i	nt	nt	nt
NC(=NCCCCCCN=C(N)/N=C(\N)Nc1ccc(Cl)cc1)/N=C(\N)Nc1ccc(Cl)cc1	i	i	i	i	i	nt	nt	nt
Cc1n(Cc2ccccc2)c2ccccc2[n+]1Cc1ccccc1	i	i	i	i	i	62	33	i
Cc1ccccc1Cn1c(C)nc2ccccc21	69	i	i	i	i	56	36	30
CCOC(=O)c1cc([N+](=O)[O-])sc1NC(=O)c1ccc(S(=O)(=O)N2CC3(C)CC2CC(C)(C)C3)cc1 (stereo not drawn)	71	i	i	i	i	82	27	50
CN(CCO)c1cccc2c1S(=O)(=O)N(Cc1cn(Cc3ccc(Cl)cc3)nn1)Cc1ccccc1O2	nt	nt	nt	nt	i	nt	nt	nt
O=C(COc1ccc2ccccc2c1)NNC(=O)c1ccccc1	i	i	i	i	i	i	i	i
CN(C)S(=O)(=O)c1ccc(C(=O)Nc2nc(-c3cc4ccccc4o3)cs2)cc1	i	i	i	i	i	nt	nt	nt
CC(=O)c1cc(-c2ccccc2)n(CCC(=O)NC2CCCCCCC2)c1C	70	i	i	i	i	i	i	i
CC(C)(C)N(Cc1cn(Cc2ccccc2)nn1)S(=O)(=O)c1ccc(N2CCCCC2)cc1Br	nt	nt	nt	nt	i	nt	nt	nt
O=c1c2ccccc2n(Cc2ccccc2)n1[C@@H](Cc1ccccc1)Cn1cc(-c2ccc(-c3ccccc3)cc2)nn1	nt	nt	nt	nt	i	nt	nt	nt
C/C(CC(=O)Nc1ccccn1)=N\NC(=O)C(=O)Nc1ccccc1C	56	i	i	i	i	i	i	i
COC(=O)C1CN(Cc2cn(Cc3ccc(OC)cc3)nn2)CCS(=O)(=O)N1Cc1ccc(Cl)cc1 (stereo not drawn)	nt	nt	nt	nt	i	nt	nt	nt
CCc1cc(-c2nc(N)ncc2-c2csc(C)n2)c(O)cc1OC	i	i	i	i	i	nt	nt	nt
O=S1(=O)c2ccc(N3CCCC3)cc2Oc2ccccc2CN1Cc1cn(Cc2cccc(C(F)(F)F)c2)nn1	nt	nt	nt	nt	i	nt	nt	nt
CCCc1cc(=O)[nH]c(SCC(=O)NC2CCCCCCC2)n1	i	i	i	i	i	nt	nt	nt
Cc1ccc(-c2nc(C3CCCN(S(=O)(=O)c4ccc(Cl)s4)C3)no2)cc1 (stereo not drawn)	nt	nt	nt	nt	i	nt	nt	nt
C[C@@H]1C[C@@H]2O[C@H]2CCCCC(=O)Cc2cc(O)cc(O)c2C(=O)O1	nt	nt	nt	nt	i	nt	nt	nt
C[C@@H]1ON(C)[C@H]2C[C@H]3c4[nH]c5c(-c6ccccc6F)cccc5c4CCN3C[C@@H]12	nt	nt	nt	nt	i	nt	nt	nt
CN(C)C1=NC[C@H](Cc2ccccc2)N1CCCC1CCCC1	56	i	i	i	i	i	31	i
CC(C)c1ccc(S(=O)(=O)/N=C2/C=C(Sc3ncn[nH]3)C(=O)c3ccccc32)cc1	i	i	i	i	nt	nt	nt	nt
COc1cccc(S(=O)(=O)Nc2ccc(C(=O)Nc3ccncc3)cc2)c1	i	i	i	i	i	nt	nt	nt
COC(=O)c1nnn(CC(=O)Nc2cccc(Cl)c2C)c1C(=O)OC	99	i	i	i	i	i	i	i

Screening results deposited in PubChem BioAssay by several laboratories.
